Experiment [1] deals with Tyrosine-protein kinase ABL1 (Homo sapiens), P00519 [T315I]. Particulars: at 1 µM.
Experiment [2] concerns Tyrosine-protein kinase ABL1 (Homo sapiens), P00519 [Y253F]. Particulars: at 0.1 µM.
Experiment [3] shares this test system. The note with it: at 1 µM.
Experiment [4] addresses Tyrosine-protein kinase ABL1 (Homo sapiens) (UniProt P00519). The note with it: at 0.1 µM.
Experiment [5] shares this target. Particulars: at 1 µM.
Experiment [6] has as its target ALK tyrosine kinase receptor (Homo sapiens) (UniProt Q9UM73). Particulars: at 0.1 µM.
For experiment [7] the target is unchanged. The note with it: at 1 µM.
The target in experiment [8] is Tyrosine-protein kinase ABL2 (Homo sapiens) (UniProt P42684). Particulars: at 0.1 µM.
Experiment [9] shares this target. The note with it: at 1 µM.
The target in experiment [10] is Tyrosine-protein kinase receptor UFO (Homo sapiens) (UniProt P30530). Particulars: at 0.1 µM.
For experiment [11] the target is unchanged. The note with it: at 1 µM.
In experiment [12] the target is Tyrosine-protein kinase Blk (Homo sapiens) (UniProt P51451). Particulars: at 0.1 µM.
Experiment [13] shares this target. The note with it: at 1 µM.
In experiment [14] the target is T1, Cytoplasmic tyrosine-protein kinase BMX (Homo sapiens) (UniProt P51813).
T1 sequence (whole entry): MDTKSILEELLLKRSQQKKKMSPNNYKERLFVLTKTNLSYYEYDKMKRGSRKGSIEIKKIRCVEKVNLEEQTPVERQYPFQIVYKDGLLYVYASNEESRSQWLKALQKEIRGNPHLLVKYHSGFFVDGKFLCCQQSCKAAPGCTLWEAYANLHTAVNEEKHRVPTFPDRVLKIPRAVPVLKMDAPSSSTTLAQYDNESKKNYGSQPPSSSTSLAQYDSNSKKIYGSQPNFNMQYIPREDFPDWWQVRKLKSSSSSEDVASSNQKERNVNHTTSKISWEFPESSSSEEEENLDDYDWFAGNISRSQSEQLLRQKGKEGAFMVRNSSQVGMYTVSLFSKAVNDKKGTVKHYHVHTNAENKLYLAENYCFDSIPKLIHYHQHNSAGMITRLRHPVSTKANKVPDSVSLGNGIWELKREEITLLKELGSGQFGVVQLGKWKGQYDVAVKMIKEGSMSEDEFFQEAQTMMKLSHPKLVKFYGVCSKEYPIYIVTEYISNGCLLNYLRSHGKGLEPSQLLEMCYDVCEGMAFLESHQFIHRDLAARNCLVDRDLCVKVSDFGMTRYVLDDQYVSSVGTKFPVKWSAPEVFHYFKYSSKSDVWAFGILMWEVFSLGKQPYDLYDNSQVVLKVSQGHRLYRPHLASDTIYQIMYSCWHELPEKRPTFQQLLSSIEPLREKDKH
Particulars: at 0.1 µM.

The target of experiment [15] is T1, Cytoplasmic tyrosine-protein kinase BMX (Homo sapiens). Particulars: at 1 µM.
Experiment [16] addresses Protein-tyrosine kinase 6 (Homo sapiens) (UniProt Q13882). The note with it: at 0.1 µM.
Experiment [17] has the same target. Particulars: at 1 µM.
For experiment [18], the target named is Tyrosine-protein kinase BTK (Homo sapiens) (UniProt Q06187). The note with it: at 0.1 µM.
The target is the same in experiment [19]. The note with it: at 1 µM.
In experiment [20] the target is Tyrosine-protein kinase CSK (Homo sapiens) (UniProt P41240). Particulars: at 0.1 µM.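 Also: value given is the averaged percent inhibition of CSK kinase activity, from the GSK PKIS kinase inhibitor set screening panel.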
Tyrosine-protein kinase CSK (Homo sapiens), sequence (P41240 2-450 limits assumed): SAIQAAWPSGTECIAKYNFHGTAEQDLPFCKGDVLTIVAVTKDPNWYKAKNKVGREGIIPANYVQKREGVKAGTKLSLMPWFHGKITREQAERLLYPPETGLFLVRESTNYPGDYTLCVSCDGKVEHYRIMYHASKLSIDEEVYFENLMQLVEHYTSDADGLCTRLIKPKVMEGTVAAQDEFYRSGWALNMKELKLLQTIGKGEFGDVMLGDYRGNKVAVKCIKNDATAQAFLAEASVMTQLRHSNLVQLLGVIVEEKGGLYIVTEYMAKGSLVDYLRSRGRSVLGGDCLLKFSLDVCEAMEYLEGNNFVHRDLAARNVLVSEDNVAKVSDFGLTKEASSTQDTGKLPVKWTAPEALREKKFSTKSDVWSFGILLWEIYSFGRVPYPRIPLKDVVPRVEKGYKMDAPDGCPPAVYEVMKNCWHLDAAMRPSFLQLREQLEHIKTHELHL

Tyrosine-protein kinase BTK (Homo sapiens), sequence (Q06187 whole entry): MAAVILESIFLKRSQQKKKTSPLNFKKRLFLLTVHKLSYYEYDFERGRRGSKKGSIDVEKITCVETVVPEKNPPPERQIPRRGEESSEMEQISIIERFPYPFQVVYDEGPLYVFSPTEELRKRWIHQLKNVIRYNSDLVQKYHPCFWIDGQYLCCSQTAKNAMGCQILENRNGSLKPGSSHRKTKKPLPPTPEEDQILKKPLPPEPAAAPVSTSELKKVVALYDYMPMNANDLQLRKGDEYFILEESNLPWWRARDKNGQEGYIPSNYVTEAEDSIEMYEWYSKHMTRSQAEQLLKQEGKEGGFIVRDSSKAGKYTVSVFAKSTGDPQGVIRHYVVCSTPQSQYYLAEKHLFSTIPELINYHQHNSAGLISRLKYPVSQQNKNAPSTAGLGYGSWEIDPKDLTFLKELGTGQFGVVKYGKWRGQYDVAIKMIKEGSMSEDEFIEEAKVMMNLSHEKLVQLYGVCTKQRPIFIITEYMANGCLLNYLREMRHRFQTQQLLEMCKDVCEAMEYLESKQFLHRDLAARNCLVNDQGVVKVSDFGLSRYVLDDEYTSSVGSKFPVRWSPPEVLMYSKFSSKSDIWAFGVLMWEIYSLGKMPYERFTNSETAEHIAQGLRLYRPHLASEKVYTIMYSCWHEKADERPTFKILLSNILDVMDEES
ALK tyrosine kinase receptor (Homo sapiens), sequence (Q9UM73 19-1620 limits assumed): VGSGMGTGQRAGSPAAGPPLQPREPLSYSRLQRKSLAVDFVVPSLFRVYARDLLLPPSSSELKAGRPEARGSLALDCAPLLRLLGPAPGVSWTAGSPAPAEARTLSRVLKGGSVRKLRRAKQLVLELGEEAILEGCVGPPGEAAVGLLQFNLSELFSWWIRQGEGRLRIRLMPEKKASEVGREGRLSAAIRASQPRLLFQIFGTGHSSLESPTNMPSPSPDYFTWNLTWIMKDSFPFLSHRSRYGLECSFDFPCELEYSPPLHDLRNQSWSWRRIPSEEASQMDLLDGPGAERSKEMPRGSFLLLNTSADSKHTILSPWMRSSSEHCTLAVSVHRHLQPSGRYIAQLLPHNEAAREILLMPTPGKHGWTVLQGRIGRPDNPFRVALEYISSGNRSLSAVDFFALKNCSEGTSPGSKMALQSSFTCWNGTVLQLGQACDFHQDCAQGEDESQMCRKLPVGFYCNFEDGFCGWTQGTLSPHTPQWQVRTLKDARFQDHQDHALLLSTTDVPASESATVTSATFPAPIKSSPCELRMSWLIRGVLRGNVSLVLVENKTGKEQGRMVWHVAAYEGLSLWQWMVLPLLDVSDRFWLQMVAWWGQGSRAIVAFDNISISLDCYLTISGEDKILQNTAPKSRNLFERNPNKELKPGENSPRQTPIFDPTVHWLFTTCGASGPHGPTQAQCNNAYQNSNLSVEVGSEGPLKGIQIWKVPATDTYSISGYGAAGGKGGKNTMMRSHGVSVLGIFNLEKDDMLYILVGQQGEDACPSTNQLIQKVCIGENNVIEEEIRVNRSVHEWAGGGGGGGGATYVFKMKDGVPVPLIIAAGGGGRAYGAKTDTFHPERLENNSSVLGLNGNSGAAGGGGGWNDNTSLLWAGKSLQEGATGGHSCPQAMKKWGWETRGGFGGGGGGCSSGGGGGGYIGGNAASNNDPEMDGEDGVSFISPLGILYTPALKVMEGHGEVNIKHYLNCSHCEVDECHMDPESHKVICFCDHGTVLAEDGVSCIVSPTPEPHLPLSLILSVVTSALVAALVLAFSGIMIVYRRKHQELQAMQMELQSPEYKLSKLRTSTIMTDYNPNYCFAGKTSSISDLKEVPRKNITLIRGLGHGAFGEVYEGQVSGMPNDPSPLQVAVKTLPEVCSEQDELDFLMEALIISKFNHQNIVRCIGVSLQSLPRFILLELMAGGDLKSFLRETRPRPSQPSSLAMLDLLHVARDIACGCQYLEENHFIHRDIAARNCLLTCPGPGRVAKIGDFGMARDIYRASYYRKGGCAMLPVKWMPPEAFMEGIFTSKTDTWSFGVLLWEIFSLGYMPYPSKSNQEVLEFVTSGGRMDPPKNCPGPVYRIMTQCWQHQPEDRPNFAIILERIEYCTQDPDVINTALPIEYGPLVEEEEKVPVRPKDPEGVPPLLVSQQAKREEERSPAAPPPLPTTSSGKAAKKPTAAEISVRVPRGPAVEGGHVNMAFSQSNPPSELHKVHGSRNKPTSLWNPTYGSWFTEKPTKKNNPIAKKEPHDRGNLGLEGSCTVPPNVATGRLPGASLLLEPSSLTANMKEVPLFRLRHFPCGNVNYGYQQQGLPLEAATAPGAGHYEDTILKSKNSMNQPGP
Protein-tyrosine kinase 6 (Homo sapiens), sequence (Q13882 whole entry, looked up): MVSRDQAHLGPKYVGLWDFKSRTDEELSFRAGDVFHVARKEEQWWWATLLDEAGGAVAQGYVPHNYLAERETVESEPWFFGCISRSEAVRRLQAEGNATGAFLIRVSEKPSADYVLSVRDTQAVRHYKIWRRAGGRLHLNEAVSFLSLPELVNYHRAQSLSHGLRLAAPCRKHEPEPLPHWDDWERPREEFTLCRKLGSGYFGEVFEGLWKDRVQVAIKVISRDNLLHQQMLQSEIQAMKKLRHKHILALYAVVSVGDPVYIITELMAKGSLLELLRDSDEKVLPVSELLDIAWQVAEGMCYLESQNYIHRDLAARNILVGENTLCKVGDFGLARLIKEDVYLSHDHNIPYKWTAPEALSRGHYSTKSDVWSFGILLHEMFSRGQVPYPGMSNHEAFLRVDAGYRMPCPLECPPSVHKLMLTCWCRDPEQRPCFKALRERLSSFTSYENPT
Tyrosine-protein kinase Blk (Homo sapiens), sequence (P51451 2-505 limits assumed): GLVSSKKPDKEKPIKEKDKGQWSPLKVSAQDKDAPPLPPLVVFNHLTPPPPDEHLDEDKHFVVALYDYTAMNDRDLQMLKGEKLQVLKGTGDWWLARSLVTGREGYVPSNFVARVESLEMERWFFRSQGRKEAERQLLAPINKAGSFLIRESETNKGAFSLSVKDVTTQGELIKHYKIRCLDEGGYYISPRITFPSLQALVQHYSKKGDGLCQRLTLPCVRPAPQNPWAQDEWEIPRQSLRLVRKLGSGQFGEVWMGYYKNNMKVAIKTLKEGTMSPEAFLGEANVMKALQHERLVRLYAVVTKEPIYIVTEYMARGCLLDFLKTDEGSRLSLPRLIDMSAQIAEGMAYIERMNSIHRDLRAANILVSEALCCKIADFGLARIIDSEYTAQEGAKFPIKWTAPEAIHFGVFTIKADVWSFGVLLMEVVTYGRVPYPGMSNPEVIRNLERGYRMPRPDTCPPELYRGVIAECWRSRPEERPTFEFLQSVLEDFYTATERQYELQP
Tyrosine-protein kinase ABL2 (Homo sapiens), sequence (P42684 whole entry): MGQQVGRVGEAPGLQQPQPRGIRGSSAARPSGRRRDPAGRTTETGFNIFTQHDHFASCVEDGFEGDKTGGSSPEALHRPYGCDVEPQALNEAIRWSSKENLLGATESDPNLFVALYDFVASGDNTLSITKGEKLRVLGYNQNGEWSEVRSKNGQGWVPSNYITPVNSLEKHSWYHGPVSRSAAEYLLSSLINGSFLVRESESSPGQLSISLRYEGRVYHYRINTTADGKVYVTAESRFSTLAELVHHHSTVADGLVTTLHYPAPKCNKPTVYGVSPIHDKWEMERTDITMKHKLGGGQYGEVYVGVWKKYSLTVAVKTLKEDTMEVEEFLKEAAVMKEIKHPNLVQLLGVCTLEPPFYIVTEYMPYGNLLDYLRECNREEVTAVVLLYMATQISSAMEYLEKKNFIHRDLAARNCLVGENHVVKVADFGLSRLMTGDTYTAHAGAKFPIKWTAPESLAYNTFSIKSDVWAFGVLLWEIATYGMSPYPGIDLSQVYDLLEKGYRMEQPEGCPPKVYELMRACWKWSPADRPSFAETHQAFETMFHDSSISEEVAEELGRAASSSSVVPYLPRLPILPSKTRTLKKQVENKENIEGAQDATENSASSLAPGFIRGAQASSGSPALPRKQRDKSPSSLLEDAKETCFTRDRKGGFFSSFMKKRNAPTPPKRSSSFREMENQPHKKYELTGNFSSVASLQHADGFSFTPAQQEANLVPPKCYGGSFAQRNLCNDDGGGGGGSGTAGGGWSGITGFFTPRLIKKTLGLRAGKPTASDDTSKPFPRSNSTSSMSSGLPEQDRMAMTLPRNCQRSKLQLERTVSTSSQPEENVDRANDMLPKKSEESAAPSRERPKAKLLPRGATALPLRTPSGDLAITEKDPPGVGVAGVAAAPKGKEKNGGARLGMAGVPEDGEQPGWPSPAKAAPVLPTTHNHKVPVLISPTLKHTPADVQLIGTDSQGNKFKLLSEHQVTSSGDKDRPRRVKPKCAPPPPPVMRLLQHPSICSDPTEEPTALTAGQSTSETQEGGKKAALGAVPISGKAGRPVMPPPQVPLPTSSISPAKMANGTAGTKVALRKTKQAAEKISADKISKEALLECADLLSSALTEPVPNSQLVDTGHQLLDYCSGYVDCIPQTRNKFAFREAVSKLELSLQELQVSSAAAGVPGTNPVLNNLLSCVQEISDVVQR

Regarding `CS(=O)(=O)CCNCc1ccc(-c2ccc3ncnc(Nc4ccc(OCc5ccccc5)c(Br)c4)c3c2)o1`, the inhibition in [1] was 1.57%; in experiment [2], 4.14%; in experiment [3], 4.05%; in experiment [4], 3.09%; in [5] it was 2.83%; in experiment [6], -0.91%. Also, the inhibition in experiment [7] was 1.84%; in experiment [8], 0.83%; in [9], 4.36%; in experiment [10], -6.75%; in experiment [11] it was -7.91%; in experiment [12], -0.29%. The inhibition was 3.05% in [13]; 3.44% in [14]; 0.49% in experiment [15]; 4.61% in experiment [16]; 11.8% in experiment [17]; -3.57% in experiment [18]. Further, the inhibition in experiment [19] was -0.34%; in experiment [20] it was 0.44%.

For `COc1ccc2ncn(-c3cc(O[C@H](C)c4ccccc4Cl)c(C(N)=O)s3)c2c1`, the inhibition in [1] is 3.67%; in experiment [2] it was 2.13%; in experiment [3] it was 4.15%; in experiment [4], -0.74%; in [5], 0.5%; in experiment [6] it was -1.6%. Besides, the inhibition is 0.59% in experiment [7]; -1.99% in experiment [8]; -0.05% in experiment [9]; -9.61% in [10]; -8.67% in experiment [11]; -1.08% in [12]. The inhibition in [13] was -2.12%; in experiment [14], 3.14%; in experiment [15], 4.61%; in experiment [16], -0.06%; in [17], 4.71%; in experiment [18] it was -4.3%. Besides, the values for the inhibition in experiment [19] and in [20] were -3.34% and 4.64%, respectively.

Consider `CN1CCN(CCCNc2nc3ccc(Oc4ccc(NC(=O)Nc5cc(C(F)(F)F)ccc5F)cc4)cc3[nH]2)CC1`, for which the inhibition was 32% in experiment [1]; 4.8% in experiment [2]; 10.8% in [3]; -0.51% in experiment [4]; 13.6% in experiment [5]; -3.93% in [6]. In addition, the inhibition is 0.57% in [7]; -0.15% in [8]; 15.4% in experiment [9]; 0.85% in experiment [10]; 27.5% in [11]; -2.37% in [12]. In addition, the inhibition was -2.3% in [13]; -1.87% in [14]; 2.63% in [15]; -0.99% in experiment [16]; 1.35% in experiment [17]; -3.09% in experiment [18]. Further, the inhibition in [19] is 1.43%; in experiment [20] it was -0.95%.

Regarding `CN(C)CCCNc1nccc(-c2c(-c3ccc(F)cc3)nn3cc(C(F)(F)F)ccc23)n1`, the inhibition in experiment [1] is 2.66%; in experiment [2] it was 3.93%; in experiment [3] it was 6.04%; in experiment [4], 2.04%; in experiment [5], 11.2%; in experiment [6], -2.64%. The inhibition in [7] was -0.07%; in experiment [8] it was 2.2%; in experiment [9], 6.34%; in experiment [10] it was -2.11%; in experiment [11], 3.68%; in [12], -1.5%. Moreover, the inhibition is -0.77% in experiment [13]; -2.3% in experiment [14]; 3.77% in [15]; 2.2% in [16]; 4.39% in [17]; -3.09% in experiment [18]. In addition, the results for the inhibition in experiment [19] and in [20] were -2.3% and 2.44%, respectively.

Consider `NS(=O)(=O)c1ccc(N/N=C2\C(=O)Nc3ccc(C(=O)NCCCn4ccnc4)cc32)cc1`, for which the inhibition in [1] was determined as 14.2%; in experiment [2], 5.66%; in experiment [3], 15.5%; in experiment [4], 2.77%; in [5], 13.3%; in [6], 3.7%. For the same compound, the inhibition in experiment [7] was 11.1%; in experiment [8], 4.28%; in experiment [9] it was 9.85%; in experiment [10], -2.66%; in experiment [11] it was 3.27%; in experiment [12], 2.75%. The inhibition in experiment [13] was 12.2%; in [14], 10.2%; in experiment [15], 8.26%; in experiment [16], 4.87%; in [17], 6.65%; in [18], -1.04%. The inhibition in experiment [19] was 0.06%; in experiment [20] it was 2.76%.

`NC(=O)c1cc(-c2ccc(F)cc2)cc(-c2ccncc2)c1N`: the inhibition is 4.82% in experiment [1]; 4.33% in experiment [2]; 5.14% in [3]; 2.42% in experiment [4]; 6.04% in [5]; 1.8% in experiment [6]. The inhibition was 4.91% in [7]; 1.26% in experiment [8]; 5.07% in [9]; -7.77% in [10]; -4.61% in [11]; 2.33% in [12]. For the same compound, the inhibition in experiment [13] worked out at 4.55%; in [14], 7.08%; in [15] it was 7.6%; in experiment [16] it was 3.05%; in experiment [17], 5.71%; in [18] it was 0.21%. For the same compound, the inhibition in [19] was -0.9%; in [20] it was 0.77%.

The record behind these values is ChEMBL document CHEMBL1961873, “Compounds: GSK PKIS; Assays: Nanosyn kinase panel” (2012).
